Source: PMC4336329 (PLoS ONE, 2015)
Out of some 310,000 compounds screened, about 2,200 (0.71%) showed an effect of 50% or more. Effects have a minus sign here. What follows is part of a selection rich in strong results, with near analogues and random picks from the rest.

target: human ether-à-go-go-related gene (hERG) potassium channel (human, UniProt Q12809); test: primary screen, population patch clamp on CHO cells stably expressing hERG; higher = less effect of the substance
Sequence (Q12809 whole entry, looked up): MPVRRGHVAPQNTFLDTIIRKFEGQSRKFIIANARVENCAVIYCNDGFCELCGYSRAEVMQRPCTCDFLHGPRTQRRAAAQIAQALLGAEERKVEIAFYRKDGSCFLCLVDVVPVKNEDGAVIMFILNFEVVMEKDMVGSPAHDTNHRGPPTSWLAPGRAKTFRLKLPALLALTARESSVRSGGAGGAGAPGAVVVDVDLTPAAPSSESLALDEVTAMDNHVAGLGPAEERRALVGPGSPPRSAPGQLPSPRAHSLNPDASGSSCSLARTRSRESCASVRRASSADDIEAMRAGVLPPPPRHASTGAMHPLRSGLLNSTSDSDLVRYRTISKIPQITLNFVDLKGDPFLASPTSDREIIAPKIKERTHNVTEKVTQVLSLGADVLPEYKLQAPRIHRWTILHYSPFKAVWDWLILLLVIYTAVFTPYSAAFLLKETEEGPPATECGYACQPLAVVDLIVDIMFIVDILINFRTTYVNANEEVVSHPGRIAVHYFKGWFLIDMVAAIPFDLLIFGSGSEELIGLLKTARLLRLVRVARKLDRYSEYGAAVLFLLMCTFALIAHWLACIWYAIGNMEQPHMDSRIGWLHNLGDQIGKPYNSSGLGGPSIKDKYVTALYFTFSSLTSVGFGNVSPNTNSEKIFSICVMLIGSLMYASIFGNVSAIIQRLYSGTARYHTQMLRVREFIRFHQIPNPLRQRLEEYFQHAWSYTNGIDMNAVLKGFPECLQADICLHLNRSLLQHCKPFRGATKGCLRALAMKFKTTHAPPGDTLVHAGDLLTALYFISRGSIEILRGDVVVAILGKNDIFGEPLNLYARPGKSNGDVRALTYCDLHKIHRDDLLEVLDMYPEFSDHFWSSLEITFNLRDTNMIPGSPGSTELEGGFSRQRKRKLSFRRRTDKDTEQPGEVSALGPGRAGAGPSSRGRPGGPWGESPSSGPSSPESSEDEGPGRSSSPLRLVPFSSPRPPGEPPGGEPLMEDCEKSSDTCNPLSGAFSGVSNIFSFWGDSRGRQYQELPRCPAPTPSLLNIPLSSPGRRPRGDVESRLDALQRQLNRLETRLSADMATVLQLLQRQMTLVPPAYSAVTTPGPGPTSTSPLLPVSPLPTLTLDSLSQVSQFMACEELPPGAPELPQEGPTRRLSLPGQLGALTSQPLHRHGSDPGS

For `CCOC(=O)C1CCN(CC(O)COc2ccc(C(C)(C)C)cc2)CC1.Cl` (centres unmarked), which “hERG current change (%, negative = inhibition) at 1uM” value is on record?
The value was -53.2%.

For `COc1cccc(OCC(O)CN2CCC(Cc3ccccc3)CC2)c1.Cl` (centres unmarked), which “hERG current change (%, negative = inhibition) at 1uM” value is on record?
The value was -55.6%.

`COc1cccc(-n2c(Cc3cc(=O)[nH]c(=O)[nH]3)nnc2SC(C)C)c1` was tested. Which “hERG current change (%, negative = inhibition) at 1uM” value did it give?
Its value is 2.56%.

For `COc1ccc(C(=O)C2CCCN(C3Cc4ccccc4C3)C2)cc1OC` (centres unmarked), which “hERG current change (%, negative = inhibition) at 1uM” value is on record?
The value was -33.2%.

`O=c1cc(NCc2ccco2)c2ccccc2o1` was tested. Which “hERG current change (%, negative = inhibition) at 1uM” value did it give?
Its value is 11.6%.

`O=C(CCCN1CCC(O)(c2ccc(Br)cc2)CC1)c1ccc(F)cc1` was tested. Which “hERG current change (%, negative = inhibition) at 1uM” value did it give?
The value was -75.7%.

For `COc1cc2c3nnc(-c4ccc(F)cc4)c-3cn(Cc3ccc(C)cc3)c2cc1OC`, which “hERG current change (%, negative = inhibition) at 1uM” value is on record?
Its value is 13.5%.

`COc1ccc(CCNC(=O)c2cc3c(=O)n4ccccc4nc3n(CC3CCCO3)c2=N)cc1OC` (centres unmarked) was tested. Which “hERG current change (%, negative = inhibition) at 1uM” value did it give?
The value was -90.3%.

For `COc1cccc(N2CCN(Cc3nc(N)nc(Nc4ccccc4)n3)CC2)c1`, which “hERG current change (%, negative = inhibition) at 1uM” value is on record?
Its value is -31.9%.

Which “hERG current change (%, negative = inhibition) at 1uM” value does the source give for `COc1ccc(C)cc1NC(=O)CCN1CCN(c2ccccc2)CC1` here?
Its value is 3.12%.

Which “hERG current change (%, negative = inhibition) at 1uM” value does the source give for `O=c1oc2ccc(Cl)cc2cc1-c1ccccc1` here?
The value was 16.1%.

How did the “hERG current change (%, negative = inhibition) at 1uM” value turn out when `CCOc1cccc(CN2CCC(n3nccc3NC(=O)c3ccc4c(c3)OCO4)CC2)c1` was run?
The value was -1.26%.

How did the “hERG current change (%, negative = inhibition) at 1uM” value turn out when `COc1ccc(SC[C@H](CC(C)C)N2CCN(CCc3ccccc3)CCC2=O)cc1` was run?
Its value is -51.6%.

With `CCCn1c(SCC(=O)Nc2cccc(F)c2)nc(O)cc1=O` as the compound, how does the “hERG current change (%, negative = inhibition) at 1uM” value read?
Its value is 9.12%.

`CSCc1nnc2n1-c1ccc(Cl)cc1C(c1ccccc1)=NC2` was tested. Which “hERG current change (%, negative = inhibition) at 1uM” value did it give?
Its value is 4.89%.

`CCNC(=O)c1ccc(NC(=O)CC2SC(N3CCCCC3)=NC2=O)cc1` (centres unmarked) was tested. Which “hERG current change (%, negative = inhibition) at 1uM” value did it give?
Its value is -1.11%.

Which “hERG current change (%, negative = inhibition) at 1uM” value does the source give for `CCOC(=O)N1CCN(CC(=O)Nc2ccc(F)cc2)CC1` here?
The value was -73%.

For `CSc1nn(-c2ccc(C(=O)OC(C(=O)NC(N)=O)C(C)C)cc2)c(=S)s1` (centres unmarked), which “hERG current change (%, negative = inhibition) at 1uM” value is on record?
Its value is 9.82%.

With `O=C(NC1CCN(Cc2ccccc2)CC1)c1ccccc1` as the compound, how does the “hERG current change (%, negative = inhibition) at 1uM” value read?
Its value is 2.84%.

How did the “hERG current change (%, negative = inhibition) at 1uM” value turn out when `O=C(/C=C/c1cccc(F)c1)N1CCN(c2ncccn2)CC1` was run?
The value was 12.4%.

For `Cc1ccc(-n2c(SCC3CNC(=O)O3)nnc2-c2ccccc2)cc1C` (centres unmarked), which “hERG current change (%, negative = inhibition) at 1uM” value is on record?
The value was 0.305%.

`COc1ccccc1CC(=O)N1CCN(c2ccc([N+](=O)[O-])cc2)CC1` was tested. Which “hERG current change (%, negative = inhibition) at 1uM” value did it give?
The value was -8.15%.

How did the “hERG current change (%, negative = inhibition) at 1uM” value turn out when `CC(C)(C)NC(=O)CSCc1ccc(Br)cc1` was run?
The value was 1.24%.

With `C=CCOC(=O)C1=C[C@H](c2ccc(C(F)(F)F)cc2)C[C@H](OCCCCO)O1` as the compound, how does the “hERG current change (%, negative = inhibition) at 1uM” value read?
The value was 9.6%.

Which “hERG current change (%, negative = inhibition) at 1uM” value does the source give for `COc1cccc(CNS(=O)(=O)c2c(C(=O)N3CCCCCC3)c(C)n(C)c2C)c1` here?
Its value is 7.52%.

`CCOC(=O)CSc1c(-c2ccc(Cl)cc2)[nH]c2ccccc12` was tested. Which “hERG current change (%, negative = inhibition) at 1uM” value did it give?
The value was 1.02%.

Which “hERG current change (%, negative = inhibition) at 1uM” value does the source give for `COc1ccc(NC(=O)CS(=O)(=O)c2ccc(F)cc2)cc1` here?
The value was 10.6%.

`O=C(c1ccco1)N1CCN(C(=S)NCc2ccc(F)cc2)CC1` was tested. Which “hERG current change (%, negative = inhibition) at 1uM” value did it give?
The value was -3.27%.

Which “hERG current change (%, negative = inhibition) at 1uM” value does the source give for `COc1ccccc1C(=O)NNC(=O)C12CC3CC(CC(C3)C1)C2` here?
Its value is 12.4%.

`O=C(Nc1ccc(Cl)cn1)Nc1ccccc1F` was tested. Which “hERG current change (%, negative = inhibition) at 1uM” value did it give?
The value was 0.928%.

With `CC(=O)Nc1ccc2[nH]c3ccccc3c2c1` as the compound, how does the “hERG current change (%, negative = inhibition) at 1uM” value read?
Its value is 3.08%.

For `Br.COc1ccc(C2=CSC3=NCCN23)cc1OC`, which “hERG current change (%, negative = inhibition) at 1uM” value is on record?
Its value is 7.66%.

How did the “hERG current change (%, negative = inhibition) at 1uM” value turn out when `CCOc1ccc(CCNC(=O)/C=C/c2ccco2)cc1OCC` was run?
The value was -170%.

For `COc1ccc(-n2c(-c3ccc(Cl)cc3)c[n+]3c2CCc2ccccc2-3)cc1.[Br-]`, which “hERG current change (%, negative = inhibition) at 1uM” value is on record?
Its value is -70.3%.

For `COc1ccc(C=C2c3ccccc3C(=O)c3ccccc32)c(OC)c1`, which “hERG current change (%, negative = inhibition) at 1uM” value is on record?
The value was 7.49%.

How did the “hERG current change (%, negative = inhibition) at 1uM” value turn out when `COc1cccc(NC(=O)Nc2nnc(-c3ccccc3SCc3ccccc3)s2)c1` was run?
The value was 2.04%.

How did the “hERG current change (%, negative = inhibition) at 1uM” value turn out when `C=CCn1c(=O)c(C(=O)Nc2ccc(C)cc2)c(O)c2ccccc21` was run?
The value was 15.6%.

Which “hERG current change (%, negative = inhibition) at 1uM” value does the source give for `c1ccc(CN2C3=NCCN3c3ccccc32)cc1` here?
The value was 2.38%.

For `O=C(O)C(=O)O.OCC1CCCCN1CC(O)COC(c1ccc(F)cc1)c1ccc(F)cc1` (centres unmarked), which “hERG current change (%, negative = inhibition) at 1uM” value is on record?
The value was -60.9%.

How did the “hERG current change (%, negative = inhibition) at 1uM” value turn out when `CCOc1ccc(CN2CCN(Cc3c[nH]c4ccccc34)CC2)cc1.O=C(O)C(=O)O` was run?
Its value is -85.8%.

How did the “hERG current change (%, negative = inhibition) at 1uM” value turn out when `O=C(NCc1ccco1)c1c2c(nc3ccccc13)CCC2` was run?
The value was 3.32%.

For `CCOC(=O)C1(Cc2cccc(OC)c2)CCCN(Cc2nccn2CC)C1` (centres unmarked), which “hERG current change (%, negative = inhibition) at 1uM” value is on record?
The value was -13.5%.

`CCCCCCCCCCCCOC1OC(CO)C(O)C(O)C1NC(C)=O` (centres unmarked) was tested. Which “hERG current change (%, negative = inhibition) at 1uM” value did it give?
Its value is 4.7%.

With `CC(C)Cn1c(N)c(C(=O)NCCN2CCOCC2)c2nc3ccccc3nc21` as the compound, how does the “hERG current change (%, negative = inhibition) at 1uM” value read?
The value was -71.5%.

For `CCOC(=O)C1(CCOc2ccccc2)CCN(Cc2cccs2)CC1`, which “hERG current change (%, negative = inhibition) at 1uM” value is on record?
The value was -32.6%.

For `Cc1cc(N2CCN(Cc3nc(-c4ccc(Cl)cc4)oc3C)CC2)cc(C)n1`, which “hERG current change (%, negative = inhibition) at 1uM” value is on record?
The value was -57.8%.

For `CCOc1cc(S(=O)(=O)N2CCN(CC)CC2)ccc1Cl`, which “hERG current change (%, negative = inhibition) at 1uM” value is on record?
The value was 6.75%.
